From PubChem BioAssay (EPA / NIEHS)
Records with an inconclusive call do not appear. Active and inactive are the calls of the source. How the source made its calls, unless noted: active means hit-call score of the fitted dose curve at least 0.9, where 1 is the maximum; inconclusive means response in the unintended direction; inactive means score below 0.9.

Tests used:
[1] = ATG_TCF_b_cat_CIS: Attagene CIS-FACTORIAL HepG2 Assay for human T-Cell-Factor with beta-catenin (TCF/b-cat) (AID 2282965; active means hit-call score of the fitted dose curve at least 0.9, where 1 is the maximum; inactive means score below 0.9); settings: HepG2 TCF/beta-catenin cis-reporter transcription, actives raise or lower the signal
Outline: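 Measured: reporter mRNA in HepG2 transiently transfected with cis-promoter reporter units, 24 h after chemical addition. Fitting was bidirectional, DMSO as negative control.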

[2] = ATG_TAL_CIS: Attagene CIS-FACTORIAL HepG2 Assay for human TAL Basal Promoter (AID 2282966; active means hit-call score of the fitted dose curve at least 0.9, where 1 is the maximum; inactive means score below 0.9;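 further: background control endpoint measuring basal TAL promoter reporter mRNA not a specific factor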); settings: HepG2 Attagene cis-factorial TAL promoter reporter; actives raise or lower the signal
Outline: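 Basal-promoter background-control endpoint from a multiplexed HepG2 reporter panel. Cells were exposed 24 h, then reporter mRNA was read by RT-PCR/CE fluorescence and fitted in both directions relative to DMSO.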

[3] = ATG_VDRE_CIS: Attagene CIS-FACTORIAL HepG2 Assay for human Vitamin D Receptor Element (VDRE) (AID 2282968; active means hit-call score of the fitted dose curve at least 0.9, where 1 is the maximum; inactive means score below 0.9); settings: HepG2 VDRE cis-reporter transcription, actives raise or lower the signal
Outline: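 Measures endogenous factor activity through cis-element-driven reporter transcripts in transiently transfected HepG2. Cells are treated 24 h; reporter mRNA is quantified by RT-PCR and capillary electrophoresis; fitting is bidirectional.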

[4] = target: Nuclear receptor subfamily 1 group I member 3 (Homo sapiens) (UniProt Q14994); assay: ATG_CAR_TRANS: Attagene TRANS-FACTORIAL HepG2 Assay for human Constitutive Androstane Receptor (CAR) (AID 2282969); settings: HepG2 Attagene TRANS-FACTORIAL CAR reporter;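 further: activators raise reporter mRNA above DMSO so AC50 marks induction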
Outline: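 Signal is reporter mRNA induction relative to DMSO, measured 24 h after dosing by RT-PCR with fluorescent primer extension and capillary electrophoresis. Human HepG2 liver cells carried transiently transfected chimeric NR-Gal4/GAL4-UAS reporter constructs.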

[5] = target: Steroid hormone receptor ERR1 (Homo sapiens) (UniProt P11474); assay: ATG_ERRa_TRANS: Attagene TRANS-FACTORIAL HepG2 Assay for human Estrogen-Related Receptor alpha (ERRa) (AID 2282971); settings: HepG2 Attagene TRANS reporter, ERRa transactivation
Outline: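 HepG2 cells transiently transfected with GAL4-UAS reporter units and chimeric NR-Gal4 constructs; after 24 hour compound incubation, reporter mRNA quantified by RT-PCR, fluorescent labelling and capillary electrophoresis, gain of signal versus DMSO.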

[6] = target: X-box-binding protein 1 (Homo sapiens) (UniProt P17861); assay: ATG_Xbp1_CIS: Attagene CIS-FACTORIAL HepG2 Assay for human X-box Binding Protein 1 (XBP1) (AID 2282972; active means hit-call score of the fitted dose curve at least 0.9, where 1 is the maximum; inactive means score below 0.9); settings: HepG2 XBP1 cis-element reporter, Attagene multiplex; actives raise or lower the signal
Outline: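 Multiplexed cis-reporter readout in transfected HepG2 liver cells. Exposure lasted 24 hours. Activity in either direction was fitted against DMSO as negative control and baseline.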

[7] = ATG_M_19_TRANS: Attagene TRANS-FACTORIAL HepG2 Assay for M19 Transcription Factor (Internal Marker) (AID 2282974); settings: HepG2 Attagene TRANS-FACTORIAL M19 internal marker reporter
Outline: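 Reporter mRNA induction was measured in transfected HepG2 cells 24 h after dosing. Endpoint fitted upward relative to DMSO and serves as a background control within the multiplexed TRANS panel.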

[8] = ATG_GAL4_TRANS: Attagene TRANS-FACTORIAL HepG2 Assay for GAL4 (Internal Marker) (AID 2282976); settings: HepG2 Attagene TRANS GAL4 internal marker reporter
Outline: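 Background-control readout: GAL4-UAS reporter transcript in transiently transfected HepG2 cells after 24 h compound exposure. Measured by RT-PCR, 6-FAM primer extension, HpaI digest and capillary electrophoresis; gain-of-signal fit versus DMSO.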

[9] = target: Glucocorticoid receptor (Homo sapiens) (UniProt P04150); assay: ATG_GR_TRANS: Attagene TRANS-FACTORIAL HepG2 Assay for human Glucocorticoid Receptor (GR) (AID 2282978); settings: HepG2 Attagene TRANS GR reporter, mRNA transcription;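 further: activators score as hits since higher reporter transcript over DMSO is fitted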
Outline: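 Reporter transcript levels, detected by fluorescence after RT-PCR and capillary electrophoresis, served as the endpoint. HepG2 cells bearing transfected GAL4-UAS reporters responsive to NR-GAL4 chimeras were incubated with compound 24 h; DMSO defined baseline.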

[10] = target: Bile acid receptor (Homo sapiens) (UniProt Q96RI1); assay: ATG_FXR_TRANS: Attagene TRANS-FACTORIAL HepG2 Assay for Farnesoid X Receptor (FXR) (AID 2282979); settings: HepG2 Attagene TRANS FXR-GAL4 reporter transcription;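 further: hits raise reporter mRNA above DMSO so AC50 marks FXR activation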
Outline: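 HepG2 cells were transiently transfected with GAL4-UAS reporters driven by chimeric NR-Gal4 proteins and dosed for 24 h. Reporter mRNA was quantified by RT-PCR, fluorescent labelling, HpaI digestion and capillary electrophoresis, with gain of signal scored versus DMSO.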

[11] = target: Oxysterols receptor LXR-alpha (Homo sapiens) (UniProt Q13133); assay: ATG_LXRa_TRANS: Attagene TRANS-FACTORIAL HepG2 Assay for human Liver X Receptor alpha (LXRa) (AID 2282980); settings: HepG2 Attagene TRANS reporter, LXRa transactivation
Outline: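 HepG2 cells transiently transfected with GAL4-UAS reporter units for chimeric NR-Gal4 proteins, exposed to chemicals for 24 h. Reporter mRNA quantified by RT-PCR and capillary electrophoresis; gain of signal fitted relative to DMSO.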

[12] = target: Oxysterols receptor LXR-beta (Homo sapiens) (UniProt P55055); assay: ATG_LXRb_TRANS: Attagene TRANS-FACTORIAL HepG2 Assay for human Liver X Receptor beta (LXRb) (AID 2282981); settings: HepG2 Attagene TRANS GAL4-LXRb reporter, mRNA
Outline: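 After 24 h of chemical treatment, transfected HepG2 cells yield total RNA; reporter cDNA is PCR-amplified, FAM-labelled, HpaI-cut and run on capillary electrophoresis. Signal reflects chimeric LXRb-Gal4 activity on GAL4-UAS reporters.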

[13] = target: Hepatocyte nuclear factor 4-alpha (Homo sapiens) (UniProt P41235); assay: ATG_HNF4a_TRANS: Attagene TRANS-FACTORIAL HepG2 Assay for human Hepatocyte Nuclear Factor 4 alpha (HNF4a) (AID 2282982); settings: HepG2 HNF4a transactivation reporter, mRNA readout
Outline: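 Multiplexed reporter assay: transfected HepG2, 24 h exposure, total RNA → oligo(dT) RT → PCR → 6-FAM extension → HpaI digest → CE fluorescence. DMSO = negative control.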

[14] = target: Nuclear receptor subfamily 4 group A member 2 (Homo sapiens) (UniProt P43354); assay: ATG_NURR1_TRANS: Attagene TRANS-FACTORIAL HepG2 Assay for human Nuclear Receptor Related Protein 1 (NURR1) (AID 2282985); settings: HepG2 Attagene TRANS reporter, mRNA readout
Outline: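 Measures transcriptional activation by an exogenous NR-Gal4 chimera in transfected HepG2 liver cells. After 24 h, reporter RNA is reverse-transcribed, amplified and resolved by capillary electrophoresis; DMSO defines baseline.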

[15] = target: Transcriptional activator Myb (Homo sapiens) (UniProt P10242); assay: ATG_Myb_CIS: Attagene CIS-FACTORIAL HepG2 Assay for human Myeloblastosis (Myb) Proto-Oncogene Transcription Factor (AID 2282986; active means hit-call score of the fitted dose curve at least 0.9, where 1 is the maximum; inactive means score below 0.9); settings: HepG2 Attagene CIS-FACTORIAL Myb reporter transcription; actives raise or lower the signal
Outline: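 Transiently transfected HepG2 cells, treated 24 h. Reporter mRNA quantified by RT-PCR/capillary electrophoresis; bidirectional fit relative to DMSO.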

[16] = target: Estrogen receptor (Homo sapiens) (UniProt P03372); assay: ATG_ERa_TRANS: Attagene TRANS-FACTORIAL HepG2 Assay for human Estrogen Receptor alpha (ERa) (AID 2282970); settings: HepG2 Attagene TRANS ERa GAL4 reporter, mRNA
Outline: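 Gal4-fusion ERa transactivation, measured as reporter transcript level in transiently transfected HepG2 cells. Exposure 24 h; RT-PCR plus capillary electrophoresis with fluorescence detection.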

[17] = ATG_M_06_TRANS: Attagene TRANS-FACTORIAL HepG2 Assay for M06 Transcription Factor (Internal Marker) (AID 2282983); settings: HepG2 Attagene TRANS M06 internal marker reporter
Outline: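 mRNA levels of a reporter transcript, quantified as FAM fluorescence on capillary electrophoresis, served as readout. HepG2 cells expressing exogenous GAL4-chimera reporter constructs were exposed for 24 h. Gain of signal over DMSO was evaluated.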

[18] = ATG_M_32_TRANS: Attagene TRANS-FACTORIAL HepG2 Assay for M32 Transcription Factor (Internal Marker) (AID 2282984); settings: HepG2 Attagene TRANS M32 internal marker reporter
Outline: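 Cell-based TRANS-format assay in HepG2: exogenous chimeric GAL4 reporter units transiently expressed, compounds applied 24 h. Reporter mRNA detected by RT-PCR plus capillary electrophoresis; this readout is an internal background marker.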

[19] = target: Estrogen-related receptor gamma (Homo sapiens) (UniProt P62508); assay: ATG_ERRg_TRANS: Attagene TRANS-FACTORIAL HepG2 Assay for human Estrogen-Related Receptor gamma (ERRg) (AID 2282977); settings: HepG2 Attagene TRANS reporter, ERRg transactivation;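 further: hits increase reporter signal over DMSO so potencies reflect activators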
Outline: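 Exogenous NR-Gal4 chimera activity was assessed in HepG2 cells bearing transfected GAL4-UAS reporters. After 24 h dosing, total RNA underwent RT-PCR, fluorescent primer extension and HpaI digestion before capillary electrophoresis, with gain of signal scored against DMSO.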

Chain of Oxysterols receptor LXR-alpha (Homo sapiens) (Q13133 whole entry, looked up, the tested form may be a part): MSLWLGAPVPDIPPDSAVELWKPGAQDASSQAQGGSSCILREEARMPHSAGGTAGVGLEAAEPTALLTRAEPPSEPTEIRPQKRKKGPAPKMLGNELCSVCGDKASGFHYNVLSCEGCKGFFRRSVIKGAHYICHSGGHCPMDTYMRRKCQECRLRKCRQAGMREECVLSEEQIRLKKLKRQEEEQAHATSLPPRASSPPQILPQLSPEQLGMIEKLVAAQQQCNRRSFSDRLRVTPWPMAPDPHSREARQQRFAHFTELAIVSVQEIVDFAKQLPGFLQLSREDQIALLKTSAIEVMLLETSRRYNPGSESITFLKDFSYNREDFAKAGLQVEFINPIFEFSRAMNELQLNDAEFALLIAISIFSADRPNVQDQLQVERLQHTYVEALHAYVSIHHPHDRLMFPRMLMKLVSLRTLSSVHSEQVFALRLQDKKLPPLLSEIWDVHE
Chain of Bile acid receptor (Homo sapiens) (Q96RI1 whole entry, looked up, the tested form may be a part): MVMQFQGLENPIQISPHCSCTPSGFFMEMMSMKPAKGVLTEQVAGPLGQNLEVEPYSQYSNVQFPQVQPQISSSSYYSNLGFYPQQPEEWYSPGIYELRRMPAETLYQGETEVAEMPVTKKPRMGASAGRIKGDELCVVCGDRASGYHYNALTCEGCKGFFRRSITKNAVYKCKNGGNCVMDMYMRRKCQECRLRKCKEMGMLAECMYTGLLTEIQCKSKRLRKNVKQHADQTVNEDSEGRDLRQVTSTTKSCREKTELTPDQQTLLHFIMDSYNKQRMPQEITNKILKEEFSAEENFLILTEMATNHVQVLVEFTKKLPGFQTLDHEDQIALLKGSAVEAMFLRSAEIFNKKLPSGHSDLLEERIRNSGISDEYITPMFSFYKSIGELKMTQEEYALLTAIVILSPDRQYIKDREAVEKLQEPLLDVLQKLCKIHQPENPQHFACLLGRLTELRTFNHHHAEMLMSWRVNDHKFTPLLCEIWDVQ
Chain of Estrogen receptor (Homo sapiens) (P03372 whole entry, looked up, the tested form may be a part): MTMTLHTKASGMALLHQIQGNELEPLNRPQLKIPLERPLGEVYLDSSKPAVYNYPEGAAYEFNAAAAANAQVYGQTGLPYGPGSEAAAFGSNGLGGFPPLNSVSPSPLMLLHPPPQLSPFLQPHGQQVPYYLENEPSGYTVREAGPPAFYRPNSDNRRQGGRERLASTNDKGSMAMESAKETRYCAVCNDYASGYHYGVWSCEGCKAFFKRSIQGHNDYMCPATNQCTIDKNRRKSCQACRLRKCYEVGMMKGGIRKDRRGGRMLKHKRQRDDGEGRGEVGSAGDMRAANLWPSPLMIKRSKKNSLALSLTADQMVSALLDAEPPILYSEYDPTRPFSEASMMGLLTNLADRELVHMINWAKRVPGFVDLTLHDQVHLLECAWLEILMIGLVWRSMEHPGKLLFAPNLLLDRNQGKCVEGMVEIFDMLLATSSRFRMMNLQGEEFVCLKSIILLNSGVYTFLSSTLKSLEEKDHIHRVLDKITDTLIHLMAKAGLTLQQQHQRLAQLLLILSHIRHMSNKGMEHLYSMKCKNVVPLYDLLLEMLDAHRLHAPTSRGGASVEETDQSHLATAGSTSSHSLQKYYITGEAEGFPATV
Chain of Transcriptional activator Myb (Homo sapiens) (P10242 whole entry, looked up): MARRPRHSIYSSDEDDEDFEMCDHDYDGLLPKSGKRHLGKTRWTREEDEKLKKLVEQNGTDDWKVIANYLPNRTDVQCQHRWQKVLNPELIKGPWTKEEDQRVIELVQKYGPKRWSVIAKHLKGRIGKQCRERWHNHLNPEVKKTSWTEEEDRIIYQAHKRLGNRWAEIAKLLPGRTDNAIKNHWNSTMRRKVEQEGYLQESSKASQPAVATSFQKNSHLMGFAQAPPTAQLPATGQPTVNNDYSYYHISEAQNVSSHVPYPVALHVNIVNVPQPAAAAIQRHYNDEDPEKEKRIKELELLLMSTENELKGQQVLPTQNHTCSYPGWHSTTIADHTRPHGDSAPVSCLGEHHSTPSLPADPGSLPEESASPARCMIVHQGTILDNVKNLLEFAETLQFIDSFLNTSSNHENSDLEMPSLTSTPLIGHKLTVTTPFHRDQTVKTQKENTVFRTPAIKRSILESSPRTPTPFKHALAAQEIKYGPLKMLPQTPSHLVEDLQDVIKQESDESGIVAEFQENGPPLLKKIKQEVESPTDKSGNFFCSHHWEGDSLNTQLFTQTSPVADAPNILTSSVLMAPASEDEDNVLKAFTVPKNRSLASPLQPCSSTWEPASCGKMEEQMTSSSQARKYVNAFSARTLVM
Chain of Nuclear receptor subfamily 4 group A member 2 (Homo sapiens) (P43354 whole entry, looked up, the tested form may be a part): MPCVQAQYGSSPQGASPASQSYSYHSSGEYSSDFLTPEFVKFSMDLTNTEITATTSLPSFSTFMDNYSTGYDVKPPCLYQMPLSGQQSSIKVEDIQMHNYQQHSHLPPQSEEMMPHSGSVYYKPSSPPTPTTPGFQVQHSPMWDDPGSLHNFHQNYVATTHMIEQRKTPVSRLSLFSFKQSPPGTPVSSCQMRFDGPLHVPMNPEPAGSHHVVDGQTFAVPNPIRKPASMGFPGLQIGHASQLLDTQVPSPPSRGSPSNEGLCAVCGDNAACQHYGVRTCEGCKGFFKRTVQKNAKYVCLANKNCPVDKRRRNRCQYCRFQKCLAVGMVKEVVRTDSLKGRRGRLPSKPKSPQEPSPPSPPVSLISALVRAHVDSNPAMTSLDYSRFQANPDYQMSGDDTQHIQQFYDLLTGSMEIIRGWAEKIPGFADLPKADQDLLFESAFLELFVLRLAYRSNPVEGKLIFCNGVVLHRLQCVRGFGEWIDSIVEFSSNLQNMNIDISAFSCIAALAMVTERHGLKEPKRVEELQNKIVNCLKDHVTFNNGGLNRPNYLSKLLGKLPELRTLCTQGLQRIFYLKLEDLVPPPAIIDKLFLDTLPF
Chain of Glucocorticoid receptor (Homo sapiens) (P04150 whole entry, looked up, the tested form may be a part): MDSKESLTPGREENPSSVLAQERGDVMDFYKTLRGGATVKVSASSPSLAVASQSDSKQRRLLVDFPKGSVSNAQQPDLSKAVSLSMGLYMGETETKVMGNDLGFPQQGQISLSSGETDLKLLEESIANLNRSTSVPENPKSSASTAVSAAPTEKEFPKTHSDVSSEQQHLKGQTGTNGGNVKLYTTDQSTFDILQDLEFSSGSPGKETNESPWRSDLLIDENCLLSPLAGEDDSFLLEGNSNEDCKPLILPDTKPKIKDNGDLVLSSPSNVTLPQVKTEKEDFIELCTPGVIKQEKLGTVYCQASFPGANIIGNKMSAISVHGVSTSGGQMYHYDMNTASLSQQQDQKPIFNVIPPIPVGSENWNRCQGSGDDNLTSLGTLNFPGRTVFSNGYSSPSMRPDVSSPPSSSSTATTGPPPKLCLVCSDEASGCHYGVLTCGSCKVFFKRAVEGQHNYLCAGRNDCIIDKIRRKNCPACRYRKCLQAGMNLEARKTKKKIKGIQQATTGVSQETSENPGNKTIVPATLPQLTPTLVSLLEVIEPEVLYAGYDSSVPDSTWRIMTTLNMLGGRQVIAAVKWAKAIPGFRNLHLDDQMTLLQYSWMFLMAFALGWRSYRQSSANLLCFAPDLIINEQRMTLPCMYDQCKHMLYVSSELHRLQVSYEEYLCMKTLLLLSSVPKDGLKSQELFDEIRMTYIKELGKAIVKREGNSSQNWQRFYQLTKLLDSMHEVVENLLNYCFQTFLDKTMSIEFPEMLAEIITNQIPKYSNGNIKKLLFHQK
Chain of Hepatocyte nuclear factor 4-alpha (Homo sapiens) (P41235 whole entry, looked up): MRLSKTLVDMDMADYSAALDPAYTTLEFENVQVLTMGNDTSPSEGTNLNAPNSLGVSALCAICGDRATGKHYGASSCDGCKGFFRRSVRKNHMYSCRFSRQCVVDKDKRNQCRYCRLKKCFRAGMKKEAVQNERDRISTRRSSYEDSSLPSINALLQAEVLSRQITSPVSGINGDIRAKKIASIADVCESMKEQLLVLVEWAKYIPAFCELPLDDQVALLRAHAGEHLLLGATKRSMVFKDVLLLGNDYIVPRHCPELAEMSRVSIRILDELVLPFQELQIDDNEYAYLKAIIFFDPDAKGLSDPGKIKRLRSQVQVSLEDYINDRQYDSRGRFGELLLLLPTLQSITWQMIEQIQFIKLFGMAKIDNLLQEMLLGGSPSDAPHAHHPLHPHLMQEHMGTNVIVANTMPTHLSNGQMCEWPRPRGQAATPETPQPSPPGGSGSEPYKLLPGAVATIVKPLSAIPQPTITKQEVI
Chain of X-box-binding protein 1 (Homo sapiens) (P17861 whole entry, looked up): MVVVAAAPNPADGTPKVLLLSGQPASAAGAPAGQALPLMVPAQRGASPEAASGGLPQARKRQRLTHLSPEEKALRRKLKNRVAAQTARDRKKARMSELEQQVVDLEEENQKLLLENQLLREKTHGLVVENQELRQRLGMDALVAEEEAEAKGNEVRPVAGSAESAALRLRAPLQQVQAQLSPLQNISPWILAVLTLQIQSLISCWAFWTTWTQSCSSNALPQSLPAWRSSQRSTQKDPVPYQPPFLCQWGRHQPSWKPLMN
Chain of Nuclear receptor subfamily 1 group I member 3 (Homo sapiens) (Q14994 whole entry, looked up, the tested form may be a part): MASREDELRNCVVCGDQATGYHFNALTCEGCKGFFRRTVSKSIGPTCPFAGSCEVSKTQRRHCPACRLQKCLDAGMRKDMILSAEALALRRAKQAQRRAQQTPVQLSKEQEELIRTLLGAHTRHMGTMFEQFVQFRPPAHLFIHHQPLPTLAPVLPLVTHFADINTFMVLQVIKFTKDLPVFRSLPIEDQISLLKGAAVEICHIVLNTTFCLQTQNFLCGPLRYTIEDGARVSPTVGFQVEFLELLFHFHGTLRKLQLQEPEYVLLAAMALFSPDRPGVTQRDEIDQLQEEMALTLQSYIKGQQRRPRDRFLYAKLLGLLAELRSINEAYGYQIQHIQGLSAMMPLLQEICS

## CC=CC(=O)C1=C(C)C=CCC1(C)C
[1]
  outcome: inactive
[2]
  outcome: inactive
[3]
  outcome: inactive
[4]
  outcome: inactive
[5]
  outcome: inactive
[6]
  outcome: inactive
[7]
  outcome: inactive
[8]
  outcome: inactive
[9]
  outcome: inactive
[10]
  outcome: inactive
[11]
  outcome: inactive
[12]
  outcome: inactive
[13]
  outcome: inactive
[14]
  outcome: inactive
[15]
  outcome: inactive

## CC(C)N1C(=O)c2ccccc2C1=O
[1]
  outcome: inactive
[2]
  outcome: inactive
[3]
  outcome: inactive
[4]
  outcome: inactive
[16]
  AC50: 42.8 µM (active)
[6]
  outcome: inactive
[11]
  outcome: inactive
[17]
  outcome: inactive
[18]
  outcome: inactive
[15]
  outcome: inactive

## S=c1[nH][nH]c(=S)s1
[1]
  outcome: inactive
[2]
  outcome: inactive
[3]
  outcome: inactive
[6]
  outcome: inactive
[7]
  outcome: inactive
[8]
  outcome: inactive
[9]
  outcome: inactive
[11]
  outcome: inactive
[14]
  outcome: inactive
[15]
  outcome: inactive

## CCCCCCCCCCOC(=O)c1ccccc1C(=O)OCCCCCCCC
[1]
  outcome: inactive
[2]
  outcome: inactive
[3]
  outcome: inactive
[4]
  outcome: inactive
[6]
  outcome: inactive
[7]
  outcome: inactive
[8]
  outcome: inactive
[11]
  outcome: inactive
[13]
  outcome: inactive
[15]
  outcome: inactive

## c1ccc2c(c1)-c1ccc3ccc4cccc5cc-2c1c3c45
[1]
  outcome: inactive
[2]
  outcome: inactive
[3]
  outcome: inactive
[4]
  outcome: inactive
[6]
  outcome: inactive
[10]
  outcome: inactive
[11]
  outcome: inactive
[12]
  outcome: inactive
[13]
  outcome: inactive
[17]
  outcome: inactive
[18]
  outcome: inactive
[14]
  outcome: inactive
[15]
  outcome: inactive

## CCCCCCC(C)O (stereo not drawn)
[1]
  outcome: inactive
[2]
  outcome: inactive
[3]
  outcome: inactive
[6]
  outcome: inactive
[7]
  outcome: inactive
[8]
  outcome: inactive
[9]
  outcome: inactive
[12]
  outcome: inactive
[13]
  outcome: inactive
[17]
  outcome: inactive
[18]
  outcome: inactive
[15]
  outcome: inactive

## CCOCC(C)O (stereo not drawn)
[1]
  outcome: inactive
[2]
  outcome: inactive
[3]
  outcome: inactive
[16]
  outcome: inactive
[5]
  outcome: inactive
[6]
  outcome: inactive
[7]
  outcome: inactive
[19]
  outcome: inactive
[11]
  outcome: inactive
[12]
  outcome: inactive
[13]
  outcome: inactive
[18]
  outcome: inactive
[14]
  outcome: inactive
[15]
  outcome: inactive

## CC1=CC(C)C(C=O)C(C)C1 (stereo not drawn) (tested in a mixture with another compound)
[1]
  outcome: inactive
[2]
  outcome: inactive
[3]
  AC50: 28.8 µM (active)
[4]
  outcome: inactive
[6]
  outcome: inactive
[9]
  outcome: inactive
[10]
  outcome: inactive
[11]
  outcome: inactive
[12]
  outcome: inactive
[17]
  outcome: inactive
[18]
  outcome: inactive
[14]
  outcome: inactive
[15]
  outcome: inactive

## CC(O)COCC(C)O (stereo not drawn)
[1]
  outcome: inactive
[2]
  outcome: inactive
[3]
  outcome: inactive
[16]
  outcome: inactive
[6]
  outcome: inactive
[7]
  outcome: inactive
[8]
  outcome: inactive
[10]
  outcome: inactive
[12]
  outcome: inactive
[18]
  outcome: inactive
[15]
  outcome: inactive
